# Values joined by “and” are separate entries in the source; they are usually repeats but may differ in a detail not shown here. Equal entries are not always repeated. Structures can show the parent of a compound that is named as a salt.
# System: K562
# Assay: cell viability relative to vehicle control; higher = less cytotoxic
# Conditions: 10 µM; SRSF2 genotype: SRSF2 P95H/wt
# Summary of the method: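 Mutant clones made by CRISPR editing and their isogenic wild-type counterparts, from four leukaemia lines, were exposed to a single 10 µM dose of each library compound for 48 h. The supernatant was then removed and CellTiter-Glo luminescence was read. Viability was reported as percent of the on-plate vehicle control.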
row,Structure (SMILES),cell viability
1,O=c1cc(N2CCOCC2)oc2c(-c3ccccc3)cccc12,76.7% and 86.9%
2,C[C@@H]1C(=O)O[C@H](C)[C@H]1C[C@@H](O)[C@](C)(O)[C@H]1CC[C@@]2(O)C3=CC(=O)[C@@H]4C[C@@H](O)[C@@H](O)C[C@]4(C)[C@H]3CC[C@]12C [Cyasterone],105% and 98%
3,CSCC[C@H](NC(=O)[C@H](CC(C)C)NC(=O)[C@H](Cc1c[nH]c2ccccc12)NC(=O)[C@H](CCC(N)=O)NC(=O)[C@@H](NC(=O)[C@H](Cc1ccccc1)NC(=O)[C@H](CC(=O)O)NC(=O)[C@H](CCC(N)=O)NC(=O)[C@H](C)NC(=O)[C@H](CCCNC(=N)N)NC(=O)[C@H](CCCNC(=N)N)NC(=O)[C@H](CO)NC(=O)[C@H](CC(=O)O)NC(=O)[C@H](CC(C)C)NC(=O)[C@H](Cc1ccc(O)cc1)NC(=O)[C@H](CCCCN)NC(=O)[C@H](CO)NC(=O)[C@H](Cc1ccc(O)cc1)NC(=O)[C@H](CC(=O)O)NC(=O)[C@H](CO)NC(=O)[C@@H](NC(=O)[C@H](Cc1ccccc1)NC(=O)[C@@H](NC(=O)CNC(=O)[C@H](CCC(N)=O)NC(=O)[C@H](CO)NC(=O)[C@@H](N)Cc1cnc[nH]1)[C@@H](C)O)[C@@H](C)O)C(C)C)C(=O)N[C@@H](CC(N)=O)C(=O)N[C@H](C(=O)O)[C@@H](C)O [Glucagon HCl],113% and 109%
4,CCc1ccc(Cc2ccc3c(c2)[C@]2(OC3)O[C@H](CO)[C@@H](O)[C@H](O)[C@H]2O)cc1 [Tofogliflozin(CSG 452)],81.3% and 83.7%
5,CCCCC(C)(O)C/C=C/[C@H]1[C@H](O)CC(=O)[C@@H]1CCCCCCC(=O)OC (mixture of isomers) [Misoprostol],89.4% and 78.1%
6,O=C(Nc1ccc(Br)cc1)c1ccc(Br)c(S(=O)(=O)NCc2ccccc2)c1,83.5% and 88.7%
7,CC[C@H]1OC(=O)[C@H](C)[C@@H](O[C@H]2C[C@@](C)(OC)[C@@H](O)[C@H](C)O2)[C@H](C)[C@@H](O[C@@H]2O[C@H](C)C[C@H](N(C)C)[C@H]2O)[C@](C)(O)C[C@@H](C)/C(=N\OCOCCOC)[C@H](C)[C@@H](O)[C@]1(C)O [Roxithromycin (Roxl-150)],104% and 106%
8,C=C1CC[C@H](O)C/C1=C/C=C1\CCC[C@]2(C)[C@@H]([C@H](C)/C=C/[C@H](C)C(C)C)CC[C@@H]12 [Vitamin D2 (Ergocalciferol)],103% and 100%
9,O=C(c1ccc(C(=O)N2CCC(N3CCCC3)CC2)c(Nc2ccccc2)c1)N1CCC(N2CCCC2)CC1,94.7% and 87.5%
10,OCc1ccc(-c2ccc(-c3ccc(CO)s3)o2)s1,56.7% and 54.9%
11,"CCNC(=O)c1noc(-c2cc(C(C)C)c(O)cc2O)c1-c1ccc(CN2CCOCC2)cc1 [Luminespib (AUY-922, NVP-AUY922)]",16.9% and 29.2%
12,O=C(c1ccc(Cl)cc1)N(Cc1ccccc1)C1CCCCC1,86.1% and 92.9%
13,COc1ccc2c3c1O[C@H]1C[C@@H](O)C=C[C@@]31CCN(C)C2 [Galanthamine],103% and 106%
14,"CN1CCN(c2ccc3nc(-c4c(N)c5c(F)cccc5[nH]c4=O)[nH]c3c2)CC1 [Dovitinib (TKI-258, CHIR-258)]",59.5% and 69.8%
15,COc1cc2nc(N3CCN(C(=O)C4CCCO4)CC3)nc(N)c2cc1OC (stereo unspecified) [Terazosin HCl Dihydrate],101% and 95.7%
16,CC[C@H](Nc1ncnc2[nH]cnc12)c1oc2ccccc2c(=O)c1-c1cccc(F)c1 [Tenalisib (RP6530)],101% and 96%
17,O=C(c1ccccc1)C(O)O [Phenylglyoxal hydrate],95.7% and 96.9%
18,O=c1c(O)c(-c2ccc(O)c(O)c2)oc2cc(O)cc(O)c12 [Quercetin (Sophoretin)],97.3% and 89.3%
19,CO[C@H]1/C=C/O[C@@]2(C)Oc3c(C)c(O)c4c(O)c(c5c(nc6cc(C)ccn65)c4c3C2=O)NC(=O)/C(C)=C\C=C\[C@H](C)[C@H](O)[C@@H](C)[C@@H](O)[C@@H](C)[C@H](OC(C)=O)[C@@H]1C [Rifaximin (Xifaxan)],97.9% and 106%
20,CC[C@@]1(O)C(=O)OCc2c1cc1n(c2=O)Cc2cc3c(CN(C)C)c(O)ccc3nc2-1 [Topotecan],20.3% and 28%
21,C=C(C)[C@@H]1CC[C@]2(C(=O)O[C@@H]3O[C@H](CO[C@@H]4O[C@H](CO)[C@@H](O[C@@H]5O[C@@H](C)[C@H](O)[C@@H](O)[C@H]5O)[C@H](O)[C@H]4O)[C@@H](O)[C@H](O)[C@H]3O)CC[C@]3(C)[C@H](CC[C@@H]4[C@@]5(C)CC[C@H](O[C@@H]6OC[C@H](O)[C@H](O)[C@H]6O[C@@H]6O[C@@H](C)[C@H](O)[C@@H](O)[C@H]6O)[C@@](C)(CO)[C@@H]5CC[C@]43C)[C@@H]12 [Anemoside B4],93.9% and 103%
